Experimental data reported in PubChem BioAssay (Tox21).
Results filed as inconclusive are left out. Unmarked numbers belong to inactive results. Calls follow the shape of the dose curve; as a rule, active = well fitted cell-killing curve with a large enough effect in the repeat runs (not every such curve was filed as active); inconclusive = weak or mixed curves, or effect the other way; inactive = no such curve, though single readings can be large or run the other way.

Experiment: qHTS assay to identify small molecule antagonists of the farnesoid-X-receptor (FXR) signaling pathway - cell viability counter screen (AID 743221); also: nearly all actives have a fitted effect of over 50% in size
Conditions: FXR-bla HEK293T viability, CellTiter-Glo luminescence, 16 h; series mostly up to 62.6 µM; activity change, negative = cytotoxicity: at the top concentration
Source text: National Center for Advancing Translational Sciences [NCATS]
NIH Chemical Genomics Center [NCGC]
U.S. Environmental Protection Agency [EPA]
National Institutes of Environmental Health Sciences [NIEHS]
National Toxicology Program [NTP]
U.S. Food and Drug Administration [FDA]
The farnesoid-X-receptor (FXR), a nuclear hormone receptor, is highly expressed in liver, intestine, kidney and adrenal cortex. Natural ligands of FXR are the bile acids (Cholic acid, Chenodeoxy cholic acid etc). FXR is an important regulator of diverse metabolic pathways, including the bile acid homeostasis, lipid and glucose metabolisms. FXR regulates the expression of target genes by binding either as a monomer or as a heterodimer with the retinoid X receptor (RXR). Numerous studies have reported that FXR exerts protective function during cholestasis, diabetes, liver regeneration, and cancer. To identify compounds that inhibit FXR signaling, GeneBLAzer FXR-UAS-bla HEK 293T cell line (Invitrogen, Carlsbad, CA) containing a beta-lactamase reporter gene under the control of a UAS response element was used to screen the Tox21 10K compound library. The cytotoxicity of the Tox21 compound library against the FXR-bla cell line was tested in parallel by measuring the cell viability using CellTiter-Glo assay in the same wells.
Tox21 Assay Protocol Summary:
FXR-bla cells were dispensed at 5000 cells/5uL/well in 1536-well black wall/clear bottom plates using a Multidrop Combi (Thermo Fisher Scientific, Waltham, MA) dispenser. After the assay plates were incubated at 37 C and 5% CO2 for 5 h, 23 nL of compounds dissolved in DMSO, positive controls or DMSO only was transferred to the assay plate by a Pintool station (Kalypsys, San Diego, CA), followed by addition of 1 uL Chenodeoxycholic acid (50 uM, final concentration in the wells). The assay plates were incubated at 37C for 16 h. After 1 uL of LiveBLAzerTM B/G FRET substrate was added using a Bioraptr Flying Reagent Dispenser (FRD) workstation (Beckman Coulter, Indianapolis, IN), the plates were incubated at room temperature for 2 h, and fluorescence intensity was measured by an Envision plate reader (PerkinElmer, Shelton, CT). For cell viability readout that measures cytotoxicity, 4uL/well of CellTiter-Glo reagent was added into the assay plates using a Bioraptr FRD. After 30 min incubation at room temperature, the luminescence intensity in the plates was measured using a ViewLux plate reader (PerkinElmer).
% is scaled to controls: 0 for no effect and ±100 for the full control effect.

Structure (SMILES) | activity change, negative = cytotoxicity
CC(C)(C)NCC(O)COc1ccc(NC(=O)NC2CCCCC2)cc1 (stereo not given) | -2.65%
O=[N+]([O-])c1cccc(I)c1 | 1.2%
CC(CCl)OC(C)CCl (stereo not given) | 2.06%
Cc1cc(C)c(C)c(O)c1 | -5.21%
C[Si](C)(C)O[Si](C)(C)O[Si](C)(C)C | 12.9%
Cc1nc(C)c(C)nc1C | 7.26%
C=CCCC | -7.78% [at 81.1 µM]
CC(CC(C#N)(c1ccccc1)C(C)C)N(C)C (stereo not given) | -12.6%
Oc1ccc(CCNCCCCCCNCCc2ccccc2)cc1O | -26.7%
CCC(C)CCCC(C)(C)O (stereo not given) | 16.5%
CCCCCCCCNC | -3.89%
N#Cc1ccc(CC(=O)c2cccc(C(F)(F)F)c2)cc1 | 4%
Cc1cc(C)n(CO)n1 | 6.8%
CCCCCC1CCC(=O)O1 (stereo not given) | 10.1%
CCc1ccc2c(c1)C(=O)c1ccccc1C2=O | 15.7%
CCc1ccc(C(=O)C(C)CN2CCCCC2)cc1 (stereo not given) | -10.4%
CC(C(=O)O)c1ccc(/C=C2\CCCCC2=O)cc1 (stereo not given) | -1.12%
Oc1ccc(Oc2ccccc2)cc1 | 0.802%
CC(=O)c1ccc(Cl)c(Cl)c1Cl | -20.9%
C(/C=C/C=C/Nc1ccccc1)=Nc1ccccc1 | 5.45%

Structure (SMILES) | activity change, negative = cytotoxicity
O=Cc1ccc([N+](=O)[O-])cc1 | -4.18% [at 81.1 µM]
COc1cc(CNC(=O)CCCC/C=C/C(C)C)ccc1O | 7.98%
O=C1c2ccccc2C(=O)C1c1ccc2cc(S(=O)(=O)O)cc(S(=O)(=O)O)c2n1 | -20.9% [at 81.1 µM]
CC1=CC(=C(c2ccc(N)cc2)c2ccc(N)cc2)C=CC1=N | -5.62% [at 5.95 µM]
Cc1c(Cl)cccc1Nc1ccccc1C(=O)O | 0.124%
Cc1c(-c2cccnc2)c2ccccc2n1CCCCC(=O)O | 10.4%
Cc1cccc(C)c1NC(=O)CN1CCCC1 | 5.89%
NC(=O)c1ccccc1 | 4.37% [at 81.1 µM]
COc1ccc(/C=C/S(=O)(=O)NC(=O)c2ccc(C)cc2Cl)cc1 | -15.8%
OCC(O)c1ccccc1 (stereo not given) | -0.192%
CCOC(C)OCC | -0.738%
C[C@]12CCC(=O)C=C1[C@@H]1C[C@@H]1[C@H]1[C@@H]3[C@@H]4C[C@@H]4[C@@]4(CCC(=O)O4)[C@@]3(C)CC[C@@H]12 | -3.25%
CCCOC(C)=O | 14.9%
CCCCCCOC(=O)c1ccccc1 | -27%
CCOCCn1c(N2CCCN(C)CC2)nc2ccccc21 | -8.02%
CC(COc1ccccc1)NC(C)C(O)c1ccc(O)cc1 (stereo not given) | -18.4%
CC(=O)CC/C=C(\C)CC/C=C(\C)CC/C=C(\C)CCC=C(C)C | -1.3%
C=CC(=O)OCCCCCCCCCC | -2.54%
CC(C)(C(=O)O)c1ccc(C(O)CCCN2CCC(C(O)(c3ccccc3)c3ccccc3)CC2)cc1 (stereo not given) | 3.54%
FC(F)(Cl)C(F)(Cl)Cl | -6.65%
